Measured values published in PubChem BioAssay AID1259418 (Broad Institute, 2018).
Screen size: about 3,400 compounds; about 840 (25%) were called active. Another 11% or so got no clear call; they are omitted. These entries were drawn from the full list. Potency and affinity values are given separately. Values without a mark were called inactive.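 How the source made its calls: active means fitted half-maximal concentration of signal decrease at or below twice the sample's top tested concentration; inconclusive means flat curve between -70 and -30 percent, or poor fit; inactive means flat within 30 percent, signal rise, or potency above limit.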

Test: T. gondii growth inhibition with IFN-gamma, dose response, cell-based, ME49Luc, HeLa, luciferase, 72 h (AID 1259418)
Details: T. gondii ME49Luc in IFN-y HeLa, hits give low values, -100% = high-dose IFN-γ control wells; at 19.5 µM unless noted

With `CCOC(=O)c1nn(Cc2ccccc2)c2c1CN(C(=O)CN1CC(c3ccccc3)CC1=O)CC2` (centres undefined) the max activity was -5.83% [at 0.038 µM].

First: Cc1ccc2c(c1C)-n1cccc1C1(CCN(C(=O)COc3ccccc3)CC1)N2
Second: COc1ccc(-c2nc(Cn3c(=O)c4cccnc4n(-c4ccccc4)c3=O)c(C)o2)cc1
The max activity of the first is lower: -7.11% [at 2.6 µM] for the first, -4.3% [at 2.6 µM] for the second.

Compared with `CCc1nc(OCC(=O)Nc2cc(Cl)ccc2Cl)c2ccccc2n1`, `Cc1nc(CCNC(=O)C2CCN(C(=O)c3ccc(F)cc3)CC2)cs1` is lower in max activity: 24.4% [at 2.6 µM] for the first, 11.3% [at 2.6 µM] for the second.

Compared with `Nc1ccc(S(=O)(=O)NC(=O)c2ccccc2)cc1`, `CCc1ccccc1NC(=O)Nc1ccc(-c2nc(-c3ccccc3)co2)cc1` is higher in max activity: -6.84% [at 5 µM] for the first, 13.1% [at 5 µM] for the second.

Compared with `COc1cccc(CN2CCc3nc(SCc4nc(-c5ccc(C)cc5)oc4C)[nH]c(=O)c3C2)c1`, `CCc1c(C)sc2c1CCN(Cc1nc(-c3ccc(C)cc3)oc1C)C2c1ccccc1` (centres undefined) is lower in max activity: 42.8% for the first, 11.6% for the second.

Going from `Cc1ccc(-c2coc(-c3ccc(NC(=O)C(C)(C)C)cc3)n2)c(C)c1` to `Cc1ccc(C)c(-c2coc(-c3ccc(NC(=O)C(C)C)cc3)n2)c1`, the max activity falls from 40.9% to 14.2%.

Going from `CCc1nc(OCC(=O)NCc2ccc(C)cc2)c2ccccc2n1` to `CCc1nc(OCC(=O)Nc2ccc(C)cc2)c2ccccc2n1`, the max activity rises from 13.9% to 32.4%.

First: COc1cccc(C(=O)Nc2ccc(-c3nc(-c4ccc(C)cc4C)co3)cc2)c1
Second: COC(=O)c1cccc(NC(=O)Nc2ccc(-c3nc(-c4ccccc4)co3)cc2)c1
The max activity of the first is higher: 37.5% for the first, 9.82% for the second.

Compared with `COc1cccc(-c2nc3c(s2)CN(C(=O)Nc2ccc(OC)cc2OC)CC3)c1`, `COc1ccc(-c2nc3c(s2)CN(S(=O)(=O)c2ccc(Cl)cc2)CC3)cc1` is lower in max activity: 52.4% for the first, 8.74% for the second.

First: CCOc1ccc(-c2nc3c(s2)CN(S(=O)(=O)c2ccc(F)cc2)CC3)cc1
Second: CCOc1ccc(-c2nc3c(s2)CN(S(=O)(=O)c2ccc(F)cc2F)CC3)cc1
The max activity of the first is lower: 36.2% for the first, 95.1% for the second.

First: Cc1oc(-c2ccccc2)nc1Cn1nnc(-c2nc(-c3ccccc3Cl)no2)c1C
Second: CN(C[C@H]1[C@H](c2ccccc2)[C@@H](CO)N1CC1CC1)C(=O)c1ccc(F)cc1
The max activity of the first is lower: 7.39% for the first, 49.7% for the second.

Going from `O=C(C1CCC1)N1CC(=O)N2[C@H](CO)[C@H](c3ccc(Br)cc3)[C@H]2C1` to `Cc1nc(CCNC(=O)C2CCN(C(=O)c3ccc(Cl)cc3)CC2)cs1`, the max activity falls from 54.7% to -28.7%.

Compared with `Cc1nc(CCNC(=O)C2CCN(C(=O)c3cccc(F)c3)CC2)cs1`, `CCCNC(=O)C[C@H]1CC[C@@H]2[C@H](COC[C@H](O)CN2C(=O)Nc2ccc(Cl)c(Cl)c2)O1` is higher in max activity: -15.3% for the first, 33.9% for the second.

Going from `CCc1ccccc1NC(=O)CN1CCC2(CC1)N=C(c1ccc(F)cc1)C(=O)N2` to `CCc1nc(OCC(=O)Nc2ccc(C)c(C)c2)c2ccccc2n1`, the max activity rises from -11.7% [at 0.35 µM] to 17.1% [at 0.35 µM].

`Clc1ccc(-c2nc(NCc3cccs3)c3ccccc3n2)cc1` showed a max activity of 13.5% [at 0.35 µM].

Going from `CCc1ccc(NC(=O)COc2nc(CC)nc3ccccc23)cc1` to `Cc1ccc(C)c(-c2coc(-c3ccc(NC(=O)NCc4ccco4)cc3)n2)c1`, the max activity falls from -19.6% [at 1.35 µM] to -45.2% [at 1.35 µM].

Compared with `Cc1nc(-c2ccc(F)cc2)sc1-c1ccc(SCc2ccc(Cl)cc2)nn1`, `COc1ccccc1-c1nc(Cn2nnc(-c3nc(-c4ccc(OC(C)C)cc4)no3)c2C)c(C)o1` is lower in max activity: -5.59% [at 1.35 µM] for the first, -5.67% [at 1.35 µM] for the second.

First: CCc1nc(OCC(=O)Nc2ccc(C)cc2Cl)c2ccccc2n1
Second: CCc1nc(OCC(=O)Nc2ccc(Br)cc2F)c2ccccc2n1
The max activity of the first is lower: 18.6% [at 0.68 µM] for the first, 35.6% [at 0.68 µM] for the second.

First: CCc1nc(OCC(=O)NCc2ccc(F)cc2)c2ccccc2n1
Second: CCN(C(=O)COc1nc(C)nc2ccccc12)c1ccccc1
The max activity of the first is lower: -17.9% [at 0.68 µM] for the first, 18.8% [at 0.68 µM] for the second.

For `Cc1ccc(NC(=O)CN2CCC3(CC2)N=C(c2ccc(Cl)cc2)C(=O)N3)cc1C`, the max activity was -6.27% [at 0.68 µM].

First: Cc1nc(OCC(=O)Nc2ccc(C)c(F)c2)c2ccccc2n1
Second: CCc1nc(OCC(=O)N(CC)c2ccccc2)c2ccccc2n1
The max activity of the first is higher: 21.5% [at 10 µM] for the first, 9.96% [at 10 µM] for the second.

First: Cc1cccc(-c2nc(Cn3nnc(-c4nc(-c5ccccc5Cl)no4)c3C)c(C)o2)c1
Second: CCOc1ccc(-c2nc3c(s2)CN(S(=O)(=O)c2cccc(Cl)c2C)CC3)cc1
The max activity of the first is lower: 15.3% [at 10 µM] for the first, 15.9% [at 10 µM] for the second.

Going from `CN(C)CC(=O)N1C[C@@H]2N[C@H](C1)C2c1ccc(-c2ccccc2F)cc1` (some centres undefined) to `O=S(=O)(c1ccc(F)cc1)N1CCCCN2[C@H](C1)[C@H](c1ccc(-c3cncnc3)cc1)[C@@H]2CO`, the max activity rises from 5.96% [at 10 µM] to 22.1% [at 10 µM].

Work on `O=C(C[C@H]1CC[C@H]2[C@@H](COC[C@@H](O)CN2C(=O)c2cc(Cl)cc(Cl)c2)O1)N1CCc2ccccc2C1` yielded a max activity of 26.3% [at 10 µM].

Going from `CC(C)OCCCNC(=O)CC1Nc2c3ccccc3nc(=S)n2C1=O` (centres undefined) to `CCc1nc(OCC(=O)Nc2cccc(Cl)c2)c2ccccc2n1`, the max activity rises from 19.5% [at 0.16 µM] to 20.4% [at 0.16 µM].

Compared with `CSc1ccc(-c2noc(-c3nnn(Cc4nc(-c5cccc(Cl)c5)oc4C)c3C)n2)cc1`, `COc1cccc(C(=O)N2CCC3(CC2)Nc2ccc(C)c(C)c2-n2cccc23)c1` is lower in max activity: 12.2% [at 0.16 µM] for the first, -8.8% [at 0.16 µM] for the second.

For `COc1cccc(C(=O)N2CCC(C(=O)NCCc3csc(C)n3)CC2)c1`, the max activity was -13.8% [at 0.16 µM].
